Reference: PubChem BioAssay (NCI)
The panel holds about 79,000 compounds, 15% with a hit somewhere; the sample as a whole holds those more often. Activity calls are given as the source filed them. No stated cut-off is given here; in the data, active means growth inhibition above about 70%; inactive means the rest.

How the values were obtained:
[1] = NCI Yeast Anticancer Drug Screen. Data for the rad52 strain (AID 147);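 further: 0% = growth of vehicle-treated control cultures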; details: S. cerevisiae rad52 mutant growth inhibition, active compounds read high
Outline: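 Measured: yeast growth inhibition. System: strain with a defined DNA damage repair alteration. Reference: vehicle-treated control cultures.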

[2] = NCI Yeast Anticancer Drug Screen. Data for the wt1 strain (AID 149);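 further: 0% = growth of vehicle-treated wt1 cultures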; details: S. cerevisiae wt1 strain (SPY 50644) growth inhibition, active compounds read high
Outline: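 Yeast wt1 strain exposed to compounds; growth inhibition measured relative to vehicle-treated controls.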

[3] = NCI Yeast Anticancer Drug Screen. Data for the rad50EPP+ strain (AID 151);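 further: 0% = growth of vehicle-treated control cultures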; details: S. cerevisiae rad50 mutant strain, active compounds read high
Outline: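 One strain with a rad50 alteration (rad50EPP+) was compound-treated, its growth then compared to that of vehicle controls.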

[4] = NCI Yeast Anticancer Drug Screen. Data for the mgt1 strain (AID 153); details: S. cerevisiae mgt1 mutant growth inhibition, active compounds read high
Outline: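 After exposure of the mgt1 yeast mutant to compound, growth was measured and reported as inhibition compared with vehicle controls.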

[5] = NCI Yeast Anticancer Drug Screen. Data for the rad50 strain (AID 155);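 further: 0% = growth of vehicle-only cultures of the same strain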; details: S. cerevisiae rad50 strain growth inhibition, active compounds read high
Outline: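 Yeast carrying a defined DNA repair defect were exposed to test compounds, and growth was compared with vehicle-treated controls to give percent inhibition.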

[6] = NCI Yeast Anticancer Drug Screen. Data for the mec2-1 strain (AID 157); details: S. cerevisiae mec2-1 strain, active compounds read high
Outline: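 Test agents were screened against the mec2-1 yeast strain, with defined DNA repair or cell cycle alteration. Growth was scored as inhibition against vehicle-only controls.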

[7] = NCI Yeast Anticancer Drug Screen. Data for the rad14 strain (AID 159);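 further: 0% = growth of vehicle-treated control cultures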; details: S. cerevisiae rad14 strain growth inhibition, active compounds read high
Outline: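 Yeast cells carrying a defined DNA-repair defect were exposed to compounds, and growth inhibition was calculated relative to vehicle-treated control cultures.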

[8] = NCI Yeast Anticancer Drug Screen. Data for the sgs1 mgt1 strain (AID 161);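 further: 0% = growth of cultures given vehicle only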; details: S. cerevisiae sgs1 mgt1 strain, active compounds read high
Outline: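 Mutant yeast exposed to compound; growth scored against vehicle-only wells.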

[9] = NCI Yeast Anticancer Drug Screen. Data for the CLN2oe strain (AID 163);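 further: 0% = growth of vehicle-only control cultures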; details: S. cerevisiae CLN2oe strain, active compounds read high
Outline: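 Here, growth inhibition in a cell-cycle-altered yeast strain after compound exposure was quantified against vehicle control growth.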

[10] = NCI Yeast Anticancer Drug Screen. Data for the cln2 rad14 strain (AID 165);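 further: 0% = growth equal to vehicle treated cultures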; details: S. cerevisiae cln2 rad14 strain, active compounds read high
Outline: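 Growth of compound-exposed yeast (cln2 rad14 genotype) measured and expressed as inhibition relative to vehicle.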

[11] = NCI Yeast Anticancer Drug Screen. Data for the bub3 strain (AID 167); details: S. cerevisiae bub3 mutant strain, active compounds read high
Outline: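 Compounds were applied to a genetically altered yeast strain carrying a cell-cycle control defect. Growth inhibition was scored against vehicle-treated controls.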

[12] = NCI Yeast Anticancer Drug Screen. Data for the wt2 strain (AID 169);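 further: 0% = growth of vehicle-treated yeast cultures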; details: S. cerevisiae wt2 strain growth inhibition, active compounds read high
Outline: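 Genetically defined yeast strains from a DNA-repair/cell-cycle panel were used. Compound-exposed yeast growth was measured, and the inhibition was calculated relative to vehicle treatment.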

[13] = NCI Yeast Anticancer Drug Screen. Data for the mlh1 strain (AID 171);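 further: 0% = growth of vehicle-treated control cultures of the same strain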; details: S. cerevisiae mlh1 strain growth inhibition, active compounds read high
Outline: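 Here the genetically defined yeast mutant is grown with each compound, and the extent to which its growth falls below that of vehicle-exposed cells is reported.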

[14] = NCI Yeast Anticancer Drug Screen. Data for the sgs1 strain (AID 173);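 further: 0% = growth of vehicle-only control cultures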; details: S. cerevisiae sgs1 mutant, active compounds read high
Outline: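 Relative growth inhibition, referenced to vehicle, was determined in a yeast strain with a defined alteration affecting DNA damage repair or cell cycle control after compound exposure.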

[15] = NCI Yeast Anticancer Drug Screen. Data for the mlh1 rad18 strain (AID 175); details: S. cerevisiae mlh1 rad18 strain growth inhibition, active compounds read high
Outline: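 In this whole-cell yeast screen, a strain with altered DNA damage repair is challenged with compound, and its growth is measured against matched vehicle-treated controls.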

[16] = NCI Yeast Anticancer Drug Screen. Data for the rad18 strain (AID 177); details: S. cerevisiae rad18 mutant growth inhibition, active compounds read high
Outline: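 Screen uses a yeast strain with a defined lesion in DNA damage repair; compound effect is read as loss of growth compared to untreated vehicle cultures.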

[17] = at 5.0 µM (retest, dose inferred, filed as 0.5)
[18] = at 50.0 µM (retest, dose inferred, filed as 5.0)

Measured: growth inhibition

O=C(N=Nc1ccccc1Cl)NNc1ccccc1Cl
inactive: [1]; at 1.2 µM 25% | [1]; at 3.7 µM 19% | [1]; at 11.0 µM 13% | [1]; at 33.0 µM 28% | [1]; at 100.0 µM 26% | [2]; at 1.2 µM 4% | [2]; at 3.7 µM 2% | [2]; at 11.0 µM 0% | [2]; at 33.0 µM 5% | [2]; at 100.0 µM 6% | [3]; at 1.2 µM 17% | [3]; at 3.7 µM 19% | [3]; at 11.0 µM 26% | [3]; at 33.0 µM 39% | [3]; at 100.0 µM 20% | [4]; at 1.2 µM -5% | [4]; at 3.7 µM -5% | [4]; at 11.0 µM 3% | [4]; at 33.0 µM -18% | [4]; at 100.0 µM -2% | [5]; at 1.2 µM 8% | [5]; at 3.7 µM 8% | [5]; [17] -15% | [5]; at 11.0 µM -15% | [5]; at 33.0 µM 14% | [5]; [18] 16% | [5]; at 50.0 µM 44.5% | [5]; at 100.0 µM 13% | [6]; at 1.2 µM -1% | [6]; at 3.7 µM 1% | [6]; [17] -15% | [6]; at 11.0 µM 7% | [6]; at 33.0 µM 6% | [6]; [18] 38% | [6]; at 50.0 µM 21.1% | [6]; at 100.0 µM 12% | [7]; at 1.2 µM -3% | [7]; at 3.7 µM -9% | [7]; at 11.0 µM -2% | [7]; at 33.0 µM 5% | [7]; at 100.0 µM 11% | [8]; [17] -18% | [8]; [18] 8% | [8]; at 50.0 µM 26.8% | [9]; at 1.2 µM 7% | [9]; at 3.7 µM -3% | [9]; at 11.0 µM 6% | [9]; at 33.0 µM 22% | [9]; at 100.0 µM 27% | [10]; [17] -25% | [10]; [18] 45% | [10]; at 50.0 µM 47.1% | [11]; at 1.2 µM 2% | [11]; at 3.7 µM 18% | [11]; [17] -40% | [11]; at 11.0 µM 13% | [11]; at 33.0 µM 15% | [11]; [18] 69% | [11]; at 50.0 µM 49.1% | [11]; at 100.0 µM 11% | [12]; at 1.2 µM 0% | [12]; at 3.7 µM 0% | [12]; at 11.0 µM 3% | [12]; at 33.0 µM 7% | [12]; at 100.0 µM 8% | [13]; at 1.2 µM 0% | [13]; at 3.7 µM -4% | [13]; at 11.0 µM 2% | [13]; at 33.0 µM 5% | [13]; at 100.0 µM 4% | [14]; at 1.2 µM 9% | [14]; at 3.7 µM 5% | [14]; at 11.0 µM 9% | [14]; at 33.0 µM 21% | [14]; at 100.0 µM 19% | [15]; [17] -7% | [15]; [18] 41% | [15]; at 50.0 µM 21.6% | [16]; at 1.2 µM 16% | [16]; at 3.7 µM 13% | [16]; at 11.0 µM 8% | [16]; at 33.0 µM 3% | [16]; at 100.0 µM 7%

c1ccc(-c2ccnc3c2ccc2c(-c4ccccc4)ccnc23)cc1
active: [1]; at 33.0 µM 99% | [1]; at 100.0 µM 99% | [2]; at 33.0 µM 97% | [2]; at 100.0 µM 97% | [3]; at 33.0 µM 97% | [3]; at 100.0 µM 97% | [4]; at 33.0 µM 98% | [4]; at 100.0 µM 97% | [5]; at 33.0 µM 98% | [5]; [18] 97% | [5]; at 50.0 µM 91.2% | [5]; at 100.0 µM 97% | [6]; at 33.0 µM 99% | [6]; [18] 98% | [6]; at 50.0 µM 92.8% | [6]; at 100.0 µM 96% | [7]; at 33.0 µM 98% | [7]; at 100.0 µM 97% | [8]; [18] 97% | [8]; at 50.0 µM 92.1% | [9]; at 33.0 µM 98% | [9]; at 100.0 µM 98% | [10]; [18] 96% | [10]; at 50.0 µM 92% | [11]; at 33.0 µM 98% | [11]; [18] 96% | [11]; at 50.0 µM 90.3% | [11]; at 100.0 µM 97% | [12]; at 33.0 µM 98% | [12]; at 100.0 µM 97% | [13]; at 33.0 µM 98% | [13]; at 100.0 µM 98% | [14]; at 33.0 µM 98% | [14]; at 100.0 µM 96% | [15]; [18] 97% | [15]; at 50.0 µM 90.3% | [16]; at 33.0 µM 98% | [16]; at 100.0 µM 97%
inactive: [1]; at 1.2 µM 4% | [1]; at 3.7 µM 21% | [1]; at 11.0 µM 50% | [2]; at 1.2 µM 5% | [2]; at 3.7 µM -4% | [2]; at 11.0 µM 9% | [3]; at 1.2 µM 2% | [3]; at 3.7 µM -4% | [3]; at 11.0 µM 22% | [4]; at 1.2 µM 10% | [4]; at 3.7 µM -9% | [4]; at 11.0 µM 63% | [5]; at 1.2 µM 7% | [5]; at 3.7 µM 13% | [5]; [17] 2% | [5]; at 11.0 µM 67% | [6]; at 1.2 µM 22% | [6]; at 3.7 µM 24% | [6]; [17] -31% | [6]; at 11.0 µM 53% | [7]; at 1.2 µM -6% | [7]; at 3.7 µM -17% | [7]; at 11.0 µM 54% | [8]; [17] 23% | [9]; at 1.2 µM -8% | [9]; at 3.7 µM -20% | [9]; at 11.0 µM 50% | [10]; [17] 48% | [11]; at 1.2 µM 24% | [11]; at 3.7 µM 27% | [11]; [17] 11% | [11]; at 11.0 µM 60% | [12]; at 1.2 µM 0% | [12]; at 3.7 µM -3% | [12]; at 11.0 µM 11% | [13]; at 1.2 µM -7% | [13]; at 3.7 µM -8% | [13]; at 11.0 µM 46% | [14]; at 1.2 µM 12% | [14]; at 3.7 µM 11% | [14]; at 11.0 µM 62% | [15]; [17] -32% | [16]; at 1.2 µM 9% | [16]; at 3.7 µM 12% | [16]; at 11.0 µM 49%
